Measured values: PubChem BioAssay (Tox21)
Records with an inconclusive call do not appear. The source made the active and inactive calls. Unless noted, calls come from the whole dose curve.

Key:
[1] = Nuclear factor erythroid 2-related factor 2/antioxidant responsive element (Nrf2/ARE) small molecule agonists: qHTS cell viability counter screen in human keratinocytes (AID 1919968; active = well fitted curve in the direction sought with a large enough effect in the repeat runs; an effect the other way counts as inactive or inconclusive; note: nearly all actives have a fitted effect of over 55% in size; note: potency is the fitted concentration of half-maximal effect)
Summary of the method: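 Seed 1,500 KeratinoSens cells per well, then incubate 5 h at 37 C/5% CO2. Add compounds in DMSO and incubate 23 h. Add CellTiter-Fluor, wait 1 h and read fluorescence.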

[2] = Nuclear factor erythroid 2-related factor 2/antioxidant responsive element (Nrf2/ARE) small molecule agonists: luciferase reporter gene qHTS assay in human keratinocytes (AID 1919969); note: nearly all actives have a fitted effect of over 35% in size; note: potency is the fitted concentration of half-maximal effect
[3] = molecular target: Gonadotropin-releasing hormone receptor (Homo sapiens) (UniProt P30968); assay: Human gonadotropin-releasing hormone receptor (GnRHR) small molecule agonists, calcium flux assay in GnRHR-HEK293 cells (AID 1920063); note: nearly all actives have a fitted effect of over 35% in size; note: potency is the fitted concentration of half-maximal effect
Summary of the method: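 Cells: HEK293 stably expressing human GnRHR. Steps: overnight (18 h) culture, 1 h calcium dye loading at 37 C, compound addition, kinetic fluorescence read at 480/540 nm. Each compound tested at 15 concentrations in triplicate.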

[4] = molecular target: KiSS-1 receptor (Homo sapiens) (UniProt Q969F8); assay: Human kisspeptin (KISS1R) small molecule agonists, calcium flux assay in KISS1R-HEK293 cells (AID 1920064; active = well fitted curve in the direction sought with a large enough effect in the repeat runs; an effect the other way counts as inactive or inconclusive)
Summary of the method: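 Cells plated and incubated 18 h; dye added, 1 h at 37 C; compounds in DMSO pinned in; signal read at 480/540 nm every second for 3 min. Each compound tested at 15 concentrations in triplicate.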

[5] = G protein-coupled receptor (GPCR) small molecule agonists, calcium flux assay: HEK293 wild type cell line counter screen (AID 1920065)
Summary of the method: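 Counter-screen of the Tox21 10K library for non-specific calcium release: dye-loaded cells received compounds in DMSO and were monitored by kinetic fluorescence (480/540 nm, 3 min). Fifteen concentrations, run in triplicate.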

[6] = p53 small molecule agonists, cell-based qHTS assay with human liver microsomes (AID 1963577);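 note: p53 response element beta-lactamase reporter cells with liver microsomes plus NADPH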
Summary of the method: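 p53RE-bla cells; 5 h settle, 37 C/5% CO2; cpd + HLM 0.5 mg/mL + NADPH 0.5 mg/mL (final); 16 h 37 C; LiveBLAzer 2 h RT dark; fluorescence readout.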

[7] = p53 small molecule agonists, cell-based qHTS assay with rat liver microsomes (AID 1963578)
Summary of the method: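 Rat liver microsome activation: microsomes 0.5 mg/mL, NADPH 0.5 mg/mL final; p53RE-bla cells, 16 h 37 C; LiveBLAzer readout, 2 h RT dark.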

[8] = p53 small molecule agonists, cell-based qHTS assay with human liver microsomes: qHTS cell viability counter screen (AID 1963579); note: nearly all actives have a fitted effect of over 45% in size; note: potency is the fitted concentration of half-maximal effect
Summary of the method: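 Luminescent CellTiter-Glo read-out, 30 min at room temperature, gauged cytotoxicity in p53RE-bla cells exposed 16 h at 37 C to DMSO-dissolved compounds with metabolic activation by human liver microsomes and NADPH, each 0.5 mg/mL final.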

[9] = p53 small molecule agonists, cell-based qHTS assay with rat liver microsomes: qHTS cell viability counter screen (AID 1963580); note: nearly all actives have a fitted effect of over 45% in size; note: potency is the fitted concentration of half-maximal effect
Summary of the method: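 p53RE-bla HCT-116 cells were exposed 16 h at 37 C to compounds with rat liver microsomes (0.5 mg/mL) and NADPH (0.5 mg/mL). Viability was measured in the same wells as ATP content by CellTiter-Glo luminescence.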

[10] = p53 small molecule agonists, cell-based qHTS assay (AID 1963582; active = well fitted activation curve with a large enough effect in the signal ratio in the repeat runs, not every such curve was filed as active; the % refers to the signal ratio; note: potency is the fitted concentration of half-maximal effect)
Summary of the method: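 Quantitative HTS in p53RE-bla cells: after a 5 h settling period, compounds delivered in DMSO were left on cells for 16 h at 37 C, and reporter induction was measured as fluorescence following 2 h substrate loading.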

[11] = cAMP Responsive Elements (CRE) small molecule agonists, cell-based qHTS assay (AID 1963590)
Summary of the method: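 Agonist mode qHTS in CRE-bla HEK 293T cells: compounds dosed from DMSO for 3 h at 37 C/5% CO2, followed by LiveBLAzer B/G FRET substrate for 2 h at room temperature.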

[12] = molecular target: Beta-2 adrenergic receptor (Homo sapiens) (UniProt P07550); assay: Adrenergic beta2 receptor (ADRB2) small molecule antagonists, cell-based qHTS assay (AID 1963592); note: series mostly up to about 92 µM; nearly all actives have a fitted effect of over 50% in size
Summary of the method: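 Cells (CHO, stable ADRB2 overexpression) incubated 18-20hr at 37C; compounds added from DMSO; agonist mix (1nM isoproterenol, 100uM IBMX, 25uM Ro-20-1724) added; 0.5hr RT; d2-cAMP and anti-cAMP-cryptate added; 1hr RT; 665/615 nm read.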

[13] = molecular target: Beta-2 adrenergic receptor (Homo sapiens) (UniProt P07550); assay: Adrenergic beta2 receptor (ADRB2) small molecule agonists, cell-based qHTS assay (AID 1963593);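 note: CHO cells stably overexpressing human ADRB2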
Summary of the method: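 CHO cells stably over-expressing ADRB2 were plated overnight at 37C, then dosed with compounds plus a stimulation mix containing 100uM IBMX and 25uM Ro-20-1724 for 0.5hr at room temperature. cAMP was measured by HTRF competition, 1hr.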

[14] = molecular target: D(2) dopamine receptor (Homo sapiens) (UniProt P14416); assay: Dopamine D2 receptor (DRD2) small molecule agonists, cell-based qHTS assay (AID 1963594); note: nearly all actives have a fitted effect of over 35% in size
Summary of the method: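 HEK293 cells stably expressing human DRD2, pre-treated with PDE inhibitor Ro20-1724 (0.1 mM final) and compound 10 min at room temperature, then stimulated with NKH477 (200nM […]) for 30 min. cAMP read by HTRF (665/620 nm).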

[15] = molecular target: D(2) dopamine receptor (Homo sapiens) (UniProt P14416); assay: Dopamine D2 receptor (DRD2) small molecule antagonists, cell-based qHTS assay (AID 1963595; active = well fitted inhibition curve with a large enough effect in the signal ratio in the repeat runs, with a control signal flat; the % refers to the signal ratio; note: potency is the fitted concentration of half-maximal effect)
Summary of the method: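 HEK293 cells stably expressing DRD2, preincubated with 0.1 mM Ro20-1724 and compounds 10 min, were stimulated with 200 nM NKH477 plus 12 nM quinpirole for 30 min at room temperature; cAMP measured by HTRF (665/620 nm).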

[16] = molecular target: 5-hydroxytryptamine receptor 2A (Homo sapiens) (UniProt P28223); assay: 5-hydroxytryptamine receptor 2A (HTR2A) small molecule agonists, cell-based qHTS assay (AID 1963587); note: nearly all actives have a fitted effect of over 30% in size; note: potency is the fitted concentration of half-maximal effect
Summary of the method: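 CHO cells stably expressing human HTR2A, plated 18 h, loaded with calcium dye 1 h at 37 C. Agonist mode: compounds added and intracellular calcium fluorescence recorded kinetically for 2 min at 1 sec intervals.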

[17] = molecular target: Muscarinic acetylcholine receptor M1 (Homo sapiens) (UniProt P11229); assay: Cholinergic receptor muscarinic 1 (CHRM1) small molecule agonists, cell-based qHTS assay (AID 1963589); note: nearly all actives have a fitted effect of over 35% in size
Summary of the method: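 Agonist-mode qHTS in CHO cells stably carrying human muscarinic M1. Intracellular calcium is tracked by fluorescence every second after compound transfer; each compound runs at 15 concentrations in three independent runs.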

[18] = cAMP Responsive Elements (CRE) small molecule antagonists, cell-based qHTS assay (AID 1963591; active = well fitted inhibition curve with a large enough effect in the signal ratio in the repeat runs, not every such curve was filed as active; the % refers to the signal ratio)
Summary of the method: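 Antagonist mode: test compounds are co-incubated with the adenylyl cyclase activator NKH477 (0.25 uM final) on CRE-bla HEK293T cells for 3 h at 37 °C, followed by LiveBLAzer substrate loading.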

[19] = molecular target: Muscarinic acetylcholine receptor M1 (Homo sapiens) (UniProt P11229); assay: Cholinergic receptor muscarinic 1 (CHRM1) small molecule antagonists, cell-based qHTS assay (AID 1963588); note: nearly all actives have a fitted effect of over 40% in size; note: potency is the fitted concentration of half-maximal effect
Summary of the method: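 CHRM1-CHO calcium-flux assay, antagonist mode. Cells were seeded 18 h, dye-loaded 1 h at 37 C and given compound for 5 min at RT, then acetylcholine was added at 50nM. FDSS fluorescence was read 3 min; 15 concentrations, three runs.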

[20] = molecular target: 5-hydroxytryptamine receptor 2A (Homo sapiens) (UniProt P28223); assay: 5-hydroxytryptamine receptor 2A (HTR2A) small molecule antagonists, cell-based qHTS assay (AID 1963586); note: nearly all actives have a fitted effect of over 45% in size; note: potency is the fitted concentration of half-maximal effect
Summary of the method: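 Antagonist-mode intracellular calcium assay: DOI (4 nM) added after 5 min compound pre-incubation at room temperature to dye-loaded HTR2A-CHO cells. Fluorescence followed for 3 min, sampled every second.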

Measured: Potency

Beta-2 adrenergic receptor (Homo sapiens), sequence (P07550 whole entry, looked up): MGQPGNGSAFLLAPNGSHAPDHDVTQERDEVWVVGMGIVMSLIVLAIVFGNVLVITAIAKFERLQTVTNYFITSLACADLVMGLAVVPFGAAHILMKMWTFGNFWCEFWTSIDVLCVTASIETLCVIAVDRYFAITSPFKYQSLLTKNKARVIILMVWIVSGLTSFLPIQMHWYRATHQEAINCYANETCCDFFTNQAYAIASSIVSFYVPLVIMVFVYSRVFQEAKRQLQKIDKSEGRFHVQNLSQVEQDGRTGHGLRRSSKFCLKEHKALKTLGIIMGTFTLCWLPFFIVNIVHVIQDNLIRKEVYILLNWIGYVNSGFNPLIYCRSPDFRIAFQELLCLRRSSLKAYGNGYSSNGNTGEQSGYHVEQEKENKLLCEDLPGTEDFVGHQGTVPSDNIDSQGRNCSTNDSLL
D(2) dopamine receptor (Homo sapiens), sequence (P14416 whole entry, looked up): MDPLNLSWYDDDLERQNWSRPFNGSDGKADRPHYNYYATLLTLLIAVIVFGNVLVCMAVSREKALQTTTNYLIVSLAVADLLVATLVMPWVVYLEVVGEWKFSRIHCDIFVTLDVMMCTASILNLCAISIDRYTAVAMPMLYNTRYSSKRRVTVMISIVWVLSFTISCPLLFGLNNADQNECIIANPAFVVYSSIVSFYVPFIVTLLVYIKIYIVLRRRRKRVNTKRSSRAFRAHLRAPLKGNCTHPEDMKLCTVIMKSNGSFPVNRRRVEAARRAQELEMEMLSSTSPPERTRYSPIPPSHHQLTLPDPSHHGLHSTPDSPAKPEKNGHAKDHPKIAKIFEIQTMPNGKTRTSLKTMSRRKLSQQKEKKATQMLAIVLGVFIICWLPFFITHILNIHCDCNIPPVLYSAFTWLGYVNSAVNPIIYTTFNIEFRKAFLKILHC
Muscarinic acetylcholine receptor M1 (Homo sapiens), sequence (P11229 whole entry, looked up): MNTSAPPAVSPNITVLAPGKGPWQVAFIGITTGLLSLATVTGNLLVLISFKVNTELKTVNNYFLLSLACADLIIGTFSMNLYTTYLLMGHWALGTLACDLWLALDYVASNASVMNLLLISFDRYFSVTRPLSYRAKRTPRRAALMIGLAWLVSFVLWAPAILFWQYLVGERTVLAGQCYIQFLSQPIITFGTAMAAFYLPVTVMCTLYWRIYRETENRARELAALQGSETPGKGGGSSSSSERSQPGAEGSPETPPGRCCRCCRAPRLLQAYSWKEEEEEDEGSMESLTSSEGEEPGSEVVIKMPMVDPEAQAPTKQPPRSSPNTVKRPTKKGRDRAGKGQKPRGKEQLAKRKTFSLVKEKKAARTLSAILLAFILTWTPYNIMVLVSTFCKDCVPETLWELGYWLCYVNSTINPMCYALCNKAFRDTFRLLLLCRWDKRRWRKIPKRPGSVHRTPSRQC
Gonadotropin-releasing hormone receptor (Homo sapiens), sequence (P30968 whole entry, looked up): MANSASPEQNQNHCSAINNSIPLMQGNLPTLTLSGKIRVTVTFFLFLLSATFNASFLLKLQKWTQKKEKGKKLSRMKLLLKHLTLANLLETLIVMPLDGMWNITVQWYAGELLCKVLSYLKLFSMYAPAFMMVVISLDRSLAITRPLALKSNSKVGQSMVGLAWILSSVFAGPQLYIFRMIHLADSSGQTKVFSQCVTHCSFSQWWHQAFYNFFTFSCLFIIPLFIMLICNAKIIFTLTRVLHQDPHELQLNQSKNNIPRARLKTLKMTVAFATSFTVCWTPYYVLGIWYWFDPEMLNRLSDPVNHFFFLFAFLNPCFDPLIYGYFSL
KiSS-1 receptor (Homo sapiens), sequence (Q969F8 whole entry, looked up): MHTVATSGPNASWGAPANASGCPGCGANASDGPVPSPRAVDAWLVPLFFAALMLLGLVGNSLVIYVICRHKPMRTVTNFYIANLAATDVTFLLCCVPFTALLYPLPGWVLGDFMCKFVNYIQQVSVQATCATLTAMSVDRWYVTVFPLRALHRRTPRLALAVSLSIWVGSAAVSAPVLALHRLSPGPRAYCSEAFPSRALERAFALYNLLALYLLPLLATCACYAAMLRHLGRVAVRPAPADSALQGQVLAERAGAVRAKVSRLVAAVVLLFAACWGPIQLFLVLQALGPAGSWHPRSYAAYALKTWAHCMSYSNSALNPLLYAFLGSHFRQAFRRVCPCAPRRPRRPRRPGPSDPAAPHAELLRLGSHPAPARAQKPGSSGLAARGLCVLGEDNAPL
5-hydroxytryptamine receptor 2A (Homo sapiens), sequence (P28223 whole entry, looked up): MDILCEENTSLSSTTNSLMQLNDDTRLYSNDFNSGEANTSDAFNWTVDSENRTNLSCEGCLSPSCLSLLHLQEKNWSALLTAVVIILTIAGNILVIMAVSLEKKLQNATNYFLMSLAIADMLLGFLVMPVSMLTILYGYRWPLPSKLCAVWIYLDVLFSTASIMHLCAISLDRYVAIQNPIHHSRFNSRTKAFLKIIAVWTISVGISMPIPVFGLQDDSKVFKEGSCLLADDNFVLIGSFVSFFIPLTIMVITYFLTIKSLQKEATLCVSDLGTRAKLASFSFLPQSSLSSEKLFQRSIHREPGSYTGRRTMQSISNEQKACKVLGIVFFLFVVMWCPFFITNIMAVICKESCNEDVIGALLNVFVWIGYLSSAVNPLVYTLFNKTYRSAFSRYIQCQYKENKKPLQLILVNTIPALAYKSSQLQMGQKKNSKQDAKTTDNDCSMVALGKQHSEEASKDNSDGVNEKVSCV

NC(=O)CC[C@@H]1NC(=O)[C@H](Cc2ccccc2)NC(=O)[C@H](Cc2ccc(O)cc2)NC(=O)CCSSC[C@@H](C(=O)N2CCC[C@H]2C(=O)N[C@@H](CCCN=C(N)N)C(=O)NCC(N)=O)NC(=O)[C@H](CC(N)=O)NC1=O
not listed: [16] | [17] | [18] | [19] | [20]
inactive: all other assays above

CCN(CC)C(C)CN1c2ccccc2Sc2ccccc21 (centres undefined)
not listed: [13] | [14] | [19] | [20]
inactive: all other assays above

CCO[Si](CCCCl)(OCC)OCC
not listed: [11] | [20]
inactive: all other assays above

Nc1ccn([C@@H]2O[C@H](CO)[C@@H](O)C2(F)F)c(=O)n1
active: [10] 0.199 µM
not listed: [12] | [13] | [14] | [16] | [17] | [19] | [20]
inactive: all other assays above

CN1CCCC(n2nc(Cc3ccc(Cl)cc3)c3ccccc3c2=O)CC1 (centres undefined)
active: [20] 0.46 µM
not listed: [11] | [12] | [13] | [15] | [16] | [18] | [19]
inactive: all other assays above

O=C1CCCCCCCCCCC(=O)OCCO1
not listed: [11] | [13] | [16] | [18]
inactive: all other assays above

CCCCCCCCCCCCCCNCCO
active: [1] 26.6 µM | [2] 13.3 µM | [16] 23.9 µM
not listed: [14] | [19] | [20]
inactive: all other assays above

CC1(C)CC(O)CC(C)(C)N1
not listed: [13] | [19]
inactive: all other assays above

CN1CCN(C2=Nc3ccccc3Sc3ccc(Cl)cc32)CC1
active: [19] 1.45 µM | [15] 5.96 µM
not listed: [11] | [13] | [18] | [20]
inactive: all other assays above

Nc1nc(-c2ccccc2)c(Br)c(=O)[nH]1
not listed: [14] | [18] | [19]
inactive: all other assays above

CN1CCCCC1CCN1c2ccccc2Sc2ccc(S(C)=O)cc21 (centres undefined)
active: [19] 0.0103 µM | [15] 1.88 µM
not listed: [20]
inactive: all other assays above

CN1CCC(=C2c3ccccc3C=Cc3ccccc32)CC1
active: [15] 13.3 µM
not listed: [12] | [13] | [16] | [17] | [18] | [19] | [20]
inactive: all other assays above

ICCc1ccccc1
active: [2] 67.2 µM | [8] 28.3 µM
not listed: [10] | [13] | [14] | [18]
inactive: all other assays above

CC(=O)OC(C)=O
not listed: [10] | [13] | [19]
inactive: all other assays above

CC(C(=O)O)c1ccc2c(c1)Cc1cccnc1O2 (centres undefined)
not listed: [10] | [11] | [13] | [15] | [18]
inactive: all other assays above

C=Cc1ccccc1
not listed: [10] | [13]
inactive: all other assays above

CCCCCCCCCCCC(=O)N(CC)CC
not listed: [10] | [13] | [18]
inactive: all other assays above

CCCC1CCC(=O)O1 (centres undefined)
not listed: [10] | [14] | [15] | [18]
inactive: all other assays above

CCOCCOCCOC(C)=O
not listed: [10] | [13] | [19]
inactive: all other assays above

Cc1occc(=O)c1OC(=O)C(C)C
not listed: [10] | [13]
inactive: all other assays above

O=C(c1ccc(O)cc1)c1ccc(O)cc1
not listed: [10] | [11] | [15]
inactive: all other assays above

N#Cc1cc2ccccc2c2ccccc12
not listed: [10] | [13] | [19]
inactive: all other assays above

COC(=O)CCCCC(CCSS/C(CCO)=C(\C)N(C=O)Cc1cnc(C)nc1N)SC(C)=O (centres undefined)
not listed: [10] | [15] | [20]
inactive: all other assays above

O=C(NS(=O)(=O)/C=C/c1ccccc1)c1ccc(F)cc1Cl
active: [2] 27.3 µM
not listed: [10] | [16] | [18]
inactive: all other assays above

Cc1cc(Br)ccc1NC(=O)CCl
active: [1] 30.6 µM | [2] 13.7 µM
not listed: [10] | [11] | [12] | [17] | [18]
inactive: all other assays above

CCN(CC)C(=O)/C(C#N)=C/c1cc(O)c(O)c([N+](=O)[O-])c1
not listed: [10] | [11] | [13] | [14] | [18]
inactive: all other assays above

Cc1cc(O)c(C(C)(C)C)cc1C(C)(C)C
active: [1] 27.3 µM | [3] 38.9 µM | [8] 18.2 µM | [9] 40.8 µM | [20] 18.8 µM | [16] 34.7 µM | [15] 43.3 µM
inactive: [2] | [4] | [5] | [6] | [7] | [19] | [14]

Nc1c(CC(=O)O)cccc1C(=O)c1ccc(Br)cc1
not listed: [10] | [11] | [13] | [16] | [17] | [18] | [19] | [20]
inactive: all other assays above
